High-throughput results deposited in PubChem BioAssay by National Center for Advancing Translational Sciences (NCATS).
Methyltransferases – Primary Screen for Target Class Profiling of Small Molecule Inhibitors of Methyltransferases; purified enzyme, MTase-Glo SAH luminescence; active compounds read low; calls only at 40 µM; actives 3.9% (n = 25,000); AID 1745853, 2022; call rule not given here
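Each enzyme was assayed with SAM and its substrate. SAH formation detected by MTase-Glo luminescence; single-point 40 uM screen[…].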
MTase-Glo counter – inhibits MTase-Glo coupling enzymes without methyltransferase. MTase-Glo coupled enzymes, SAH conversion luminescence, no MTase. shares compounds with Methyltransferases. actives 6% (n = 180). Potency, µM (titrated, usually from 57.3 µM), for inactives: top-dose activity change, negative = inhibition, most hits filed as inhibitors; active = well fitted inhibition curve with a large enough effect; note: potency is the fitted concentration of half-maximal effect
* marks the source's active call; other numbers are inactive results; [ ] = remark or other dose. The sample as a whole holds a higher share of hits than the screen did. % is set by controls: 0 for no effect and ±100 for the full control effect.

What do the screens show for `CCCCNC(=O)c1cccc(-c2cc(N3CCN(C)CC3)nc(N)n2)c1`?
Methyltransferases: active; MTase-Glo counter: -1%

Results for CCOC(=O)N1CCC(N2CCC[C@@H](NC(=O)c3ccccc3C)C2)CC1 ?
Methyltransferases: inactive

What do the screens show for `CCN1C(=O)c2cc3ccccc3n2CC1(C)C(=O)NCC(=O)NCCc1ccco1` (configuration not stated)?
Methyltransferases: inactive

How did C=CC(=O)Nc1cccc(Nc2nc(Nc3ccc(NC4CN(CCF)C4)cc3OC)ncc2C(F)(F)F)c1 do in these assays?
Methyltransferases: inactive

Results for COc1ccc2c(c1)c(NC(C)=O)c1n2CC(C)(C(=O)NCCC(C)C)N(Cc2ccco2)C1=O (configuration not stated) ?
Methyltransferases: inactive

What do the screens show for `CCC(C)NC(=O)c1ccc2c(=O)n(CC(C)C)c3nn(CC(=O)Nc4cc(C)cc(C)c4)c(=O)n3c2c1` (configuration not stated)?
Methyltransferases: inactive

What do the screens show for `CNC(=O)[C@H]1O[C@@H](n2cnc3c(NCc4ccc(N)c(I)c4)ncnc32)[C@H](O)[C@@H]1O`?
Methyltransferases: inactive

What do the screens show for `Cc1cccc(N2CCN(C(=O)Cn3ccc4cc(S(=O)(=O)N5CCCCC5)ccc43)CC2C)c1` (configuration not stated)?
Methyltransferases: inactive

How did C[C@@H](NC(=O)[C@@H]1C[C@@H](NS(=O)(=O)c2cccs2)CCN1C(=O)c1ccco1)C(N)=O do in these assays?
Methyltransferases: inactive

What do the screens show for `COc1ccccc1CC(=O)N1CCCc2ncc(C(=O)Nc3cccc(Cl)c3)cc21`?
Methyltransferases: active; MTase-Glo counter: 4%[85.7 µM]

What do the screens show for `CCOC(=O)c1cc2n(n1)CC(C)(C(=O)NCCOC)N(c1ccc(OC)cc1)C2=O` (configuration not stated)?
Methyltransferases: inactive

Results for CCCn1c(=O)c2ccc(C(=O)NC(C)CC)cc2n2c(=O)n(CC(=O)c3ccc(C)cc3)nc12 (configuration not stated) ?
Methyltransferases: inactive

How did Cc1cccc(N2CCN(C(=O)CCc3nnc4n(Cc5ccc(F)cc5)c(=O)c5ccccc5n34)CC2)c1C do in these assays?
Methyltransferases: inactive

Results for CC1CCN(S(=O)(=O)c2ccc3c(c2)oc(=O)n3CC(=O)NCc2ccc(Cl)cc2)CC1 ?
Methyltransferases: inactive

What do the screens show for `CC(C)N1Cc2cc(C(=O)NC3CCN(Cc4ccccc4)CC3)sc2C1`?
Methyltransferases: inactive

Results for CN1CCN(C)c2cnc(-c3cnn(Cc4ccccc4)c3)cc2C1 ?
Methyltransferases: active; MTase-Glo counter: 4%[85.7 µM]

What do the screens show for `N#Cc1cnc(N2CC3CCC(C2)N3CC(F)(F)F)s1`?
Methyltransferases: active; MTase-Glo counter: -2%[85.7 µM]

What do the screens show for `CC(C)c1ccc(N2C(=O)N[C@@H]3CCN(C(=O)C4CCCC4)[C@@H]3C2=O)cc1`?
Methyltransferases: inactive

Results for CC1(C(=O)NCc2ccc(F)cc2)Cn2c(nc3ccccc32)C(=O)N1Cc1ccc2c(c1)OCO2 (configuration not stated) ?
Methyltransferases: inactive

Results for COCCNc1nc2c(-c3cccc(Br)c3)nnn2c2ccccc12 ?
Methyltransferases: inactive

What do the screens show for `CCN(CCc1nc2ccc(C)cc2[nH]1)C(=O)c1ccccc1C1CCNC1` (configuration not stated)?
Methyltransferases: active; MTase-Glo counter: 2%

How did O=C(CCCc1nnc2n3nc(-c4ccccc4)nc3c3ccccc3n12)NCCN1CCCC1 do in these assays?
Methyltransferases: active

Results for CCOc1c(CN(C)C(=O)Cn2cccc(OC)c2=O)cccc1OC ?
Methyltransferases: active; MTase-Glo counter: -6%

Results for O=C(CCC(=O)n1ncc2ccc(Cl)cc21)N1CCN(c2ccccc2)CC1 ?
Methyltransferases: inactive

How did C=C1C[C@]23C[C@H]1CC[C@H]2[C@]1(C)CC[C@H](O)[C@@](C)(C(=O)O)[C@H]1[C@@H]3C(=O)O do in these assays?
Methyltransferases: inactive

How did N[C@@H](Cc1c[nH]c2ccccc12)C(=O)O do in these assays?
Methyltransferases: inactive

Results for Cc1ccc([C@@H]2CN(c3cc(N4CCC(O)CC4)ncn3)C[C@H]2N(C)C)cc1 ?
Methyltransferases: active; MTase-Glo counter: -3%

Results for O=C(NCC1CC1)c1nc2c(o1)CCN(CCCc1ccccc1)CC2 ?
Methyltransferases: inactive

How did CC(C)NC(=O)c1ccc2c(=O)n(Cc3ccccc3)c3nnc(SCC(=O)NC(C)(C)C)n3c2c1 do in these assays?
Methyltransferases: inactive

What do the screens show for `CS(=O)(=O)c1ccc([C@H](CC2CCCC2)C(=O)Nc2nccs2)cc1`?
Methyltransferases: inactive

What do the screens show for `Cc1ccc(Cn2c(=O)c3ccccc3n3c(=O)n(Cc4ccc(Cl)cc4)nc23)cc1`?
Methyltransferases: inactive

Results for CCN(CCCNC(=O)CCc1nnc2n(Cc3ccc(F)cc3)c(=O)c3ccccc3n12)c1cccc(C)c1 ?
Methyltransferases: inactive

How did CC(C)Nc1nc2c(S(=O)(=O)c3ccccc3)nnn2c2ccc(Cl)cc12 do in these assays?
Methyltransferases: inactive
